{"source": "PubChem BioAssay AID1159554", "about": "(Broad Institute, 2015)", "note": "Among all 94,000 compounds or so, about 2,100 (2.2%) were called active. For the sample, actives were picked, then their nearest neighbours and some compounds at random. Values without a mark were called inactive. Rule as the data show it: active = activity change below about -80%; inconclusive = no clear call, values can overlap the other calls; inactive = above that.", "data": [{"assay": "P. falciparum Dd2 growth inhibitors, primary screen, SYBR Green fluorescence, single dose replicates (AID 1159554)", "settings": "72 h, at 10 µM, active compounds read low", "values": [{"smiles": "CCC(=O)N1CC2(C1)CN(Cc1nccs1)[C@@H](CO)c1c2c2ccc(OC)cc2n1C", "activity change": "3.74%"}, {"smiles": "CO[C@H]1CN(C)C(=O)c2cc(NC(=O)c3ccc4c(c3)OCO4)ccc2OC[C@@H](C)N(CCC(F)(F)F)C[C@H]1C", "activity change": "-12.7%"}, {"smiles": "COc1ccc2c3c([nH]c2c1)[C@H](CO)N(C(=O)C1CCC1)CC31CCN(Cc2cccc(F)c2)CC1", "activity change": "-43.8%"}, {"smiles": "COCC(=O)Nc1ccc2c(c1)C(=O)N(C)[C@@H]1CC[C@@H](CC(=O)NCc3cccc(F)c3)O[C@@H]1CO2", "activity change": "5.24%"}, {"smiles": "C[C@H](CO)N1C[C@H](C)[C@@H](CN(C)C(=O)C2CC2)Oc2cc(-c3cccc(C#N)c3)ccc2S1(=O)=O", "activity change": "-26.1%"}, {"smiles": "O=C(Cc1ccccc1)N1C[C@@H]2[C@H](c3ccccc31)[C@@H](CO)N2C(=O)C1CC1", "activity change": "-0.357%"}, {"smiles": "CCCNC(=O)N1[C@H](CO)[C@H]2c3ccccc3N(C(=O)Nc3cccc(Cl)c3)C[C@H]21", "activity change": "6.16%"}, {"smiles": "C[C@@H]1CN([C@@H](C)CO)C(=O)c2cccc(NC(=O)c3cnccn3)c2O[C@H]1CN(C)Cc1ccc(-c2ccccc2)cc1", "activity change": "-64.1%"}, {"smiles": "C[C@@H]1CCCCO[C@@H](CN(C)C(=O)Nc2ccc(F)cc2)[C@H](C)CN([C@H](C)CO)C(=O)c2cc(NC(=O)Nc3cccc4ccccc34)ccc2O1", "activity change": "-24.3%"}, {"smiles": "N#C[C@@H]1[C@H](c2ccccc2-c2ccccc2)[C@H](CO)N1c1ncc(-c2ccccc2)s1", "activity change": "-4.56%"}, {"smiles": "C[C@@H]1CN([C@H](C)CO)S(=O)(=O)c2ccc(C#Cc3ccncc3)cc2O[C@@H]1CN(C)S(=O)(=O)c1ccc(F)cc1", "activity change": "-83% (active)"}, {"smiles": "C[C@@H]1CN([C@@H](C)CO)S(=O)(=O)c2ccc(C#Cc3ccncc3)cc2O[C@@H]1CN(C)S(=O)(=O)c1ccccc1", "activity change": "-55.9%"}, {"smiles": "COCC(=O)N1C[C@@H](C)[C@H](OC)CN(C)C(=O)c2ccc(NC(=O)c3ccc(F)cc3)cc2OC[C@H]1C", "activity change": "12.6%"}, {"smiles": "COc1ccc(-c2cnc3c(c2)C(=O)N([C@@H](C)CO)C[C@H](C)[C@H](CN(C)C(=O)Cc2cccnc2)O3)cc1", "activity change": "-2.15%"}, {"smiles": "O=C(Nc1ccc(F)cc1)N[C@H]1CC[C@H](CCn2cc(C3(O)CCCC3)nn2)O[C@@H]1CO", "activity change": "-25.8%"}, {"smiles": "CCCN(C)C[C@H]1Oc2cc(C#CCC(C)C)ccc2S(=O)(=O)N([C@H](C)CO)C[C@H]1C", "activity change": "-26.1%"}, {"smiles": "Cc1cc(C(=O)Nc2cccc3c2O[C@@H](CN(C)Cc2ccc(C(=O)O)cc2)[C@H](C)CN([C@@H](C)CO)C3=O)n(C)n1", "activity change": "6.12%"}, {"smiles": "C[C@@H]1CCCCO[C@@H](CN(C)C(=O)Nc2cccc3ccccc23)[C@H](C)CN([C@H](C)CO)C(=O)c2cc(NC(=O)NC3CCCCC3)ccc2O1", "activity change": "-62.1%"}, {"smiles": "C[C@@H]1CCCCO[C@H](CN(C)Cc2ccccc2)[C@@H](C)CN([C@@H](C)CO)C(=O)c2cc(NC(=O)Nc3ccc(F)cc3)ccc2O1", "activity change": "-73.3%"}, {"smiles": "C[C@H](CO)N1C[C@H](C)[C@H](CN(C)S(=O)(=O)c2ccccc2)Oc2c(NC(=O)CCCCCC(=O)Nc3ccccc3N)cccc2C1=O", "activity change": "-73.2%"}, {"smiles": "CCC(=O)N1CCC2(CC1)CN(Cc1ccc(Cl)cc1)[C@@H](CO)c1[nH]c3cc(OC)ccc3c12", "activity change": "-90.6% (active)"}, {"smiles": "C[C@@H]1CCCCO[C@@H](CN(C)Cc2ccc3c(c2)OCO3)[C@@H](C)CN([C@@H](C)CO)C(=O)c2cc(NC(=O)Nc3ccccc3)ccc2O1", "activity change": "-36.8%"}, {"smiles": "COc1cccc(CNC(=O)C[C@@H]2CC[C@@H]3[C@H](COc4ccc(NC(C)=O)cc4C(=O)N3C)O2)c1", "activity change": "-0.731%"}, {"smiles": "COc1cccc(CNC(=O)C[C@@H]2C=C[C@@H](NC(=O)C3CCC3)[C@@H](CO)O2)c1", "activity change": "37.9%"}, {"smiles": "O=C(Nc1ccccc1F)N1CC(=O)N2[C@@H](CO)[C@H](c3ccc(C#CC4CCCC4)cc3)[C@@H]2C1", "activity change": "-8.5%"}, {"smiles": "Cc1ccc(S(=O)(=O)Nc2ccc3c(c2)C(=O)N([C@H](C)CO)C[C@H](C)[C@@H](CN(C)S(=O)(=O)c2cn(C)cn2)OCCCC[C@H](C)O3)cc1", "activity change": "-12.5%"}, {"smiles": "CCCC#Cc1ccc([C@H]2[C@H]3CN(C(=O)Nc4cccc(F)c4)CC(=O)N3[C@H]2CO)cc1", "activity change": "-4.18%"}, {"smiles": "O=C(C1CCCCC1)N1[C@H](CO)[C@@H](c2ccccc2)C12CN(Cc1cccc(Cl)c1)C2", "activity change": "-90.7% (active)"}, {"smiles": "CCC(=O)N1C[C@H](C)[C@H](OC)CN(C)C(=O)c2cc(NC(=O)Nc3cccc(F)c3)ccc2OC[C@@H]1C", "activity change": "-86.1% (active)"}, {"smiles": "CN(C)CC#Cc1ccc([C@@H]2[C@H](CO)N3CCCCN(C(=O)NC4CCCC4)C[C@@H]23)cc1", "activity change": "2.92%"}, {"smiles": "CCCC(=O)Nc1ccc2c(c1)C(=O)N(C)C[C@H](OC)[C@H](C)CN(CCc1ccccc1)[C@H](C)CO2", "activity change": "-14.1%"}, {"smiles": "COc1cccc(C#Cc2cnc3c(c2)C(=O)N([C@H](C)CO)C[C@@H](C)[C@@H](CN(C)C(=O)C2CCC2)O3)c1", "activity change": "-84.4% (active)"}, {"smiles": "C[C@@H]1CN([C@@H](C)CO)C(=O)c2cc(NC(=O)Cc3ccccc3)ccc2O[C@@H](C)CCCCO[C@H]1CN(C)C(=O)Nc1cccc2ccccc12", "activity change": "-86.1% (active)"}, {"smiles": "Cc1ccc(S(=O)(=O)Nc2ccc3c(c2)CC(=O)N([C@@H](C)CO)C[C@H](C)[C@H](CN(C)Cc2ccccc2)O3)cc1", "activity change": "-4.27%"}]}]}
